# In all, about 9,900 sequences were measured (“r (bound/input frequency ratio)”: median about 0.7, highest 2% from about 6.5 on). What follows is part of a selection rich in the highest values, with near analogues and random picks from the rest.
# B1: ENSMUSG00000042529.155|Kcnj12|40:44 (ssRNA)
# RNA: GGGAGUUCUACAGUCCGACGAUCGCUUCGAUAUCCGCAUGCUAAGAGUGGGUGCUUCUUAGAAAAGGACACUCAGGAAAUUACAUACGGGUCUGGGUCCCACAUCCCCAGGAAGUGGGUCAGCCCCACGUCCCCCGCUGGACUCACAGCUUGAGUUGUGCCUUAGAGACUCUGGUUGUCUGGCUUCCGUCAUUUCUGGUUUUCUCAGACUUGUUUAAUCUUUCCCUACUGCCCUAAGUCCACUCAUGAAGCUCCCCAGGCCCUUCUGAGAUUGCAGAGGCUGCUUGCUCAUAGCCAUGACCCUCUCUUGCGGUCGCACUAGUGUGGAAUUCUCGGGUGUCAAGG
# B2: ENSMUSG00000031028.502|Tub (ssRNA)
# RNA: GGGAGUUCUACAGUCCGACGAUCGCUUCGAUAUCCGCAUGCUACAAGUAAGGUGUGUGCCUCUGGGAAGACAGGAGUCGGAAGCCAAGGUGUGUGGCAACAGUCUGGAAGAGAGCUUUUGGUAAUCAUACCGUCUUCAGUGACAAGGCAACAAUGCUGUAAAGUGGGUUUGUUUGGUUUUGUUUUUUCUUUCUCUUUUAUGGAAAUGGCAGGUCUAUUUGCCUCAAACGUUAUGUAGAAGUAGUUCUAAGUUUAACAAGCAAUAGAGAUGACUGCUUAGCUAGGAUCUGCAGGGAGCUCUGCUCUCUUGCGGUCGCACUAGUGUGGAAUUCUCGGGUGUCAAGG
# B3: ENSMUSG00000042529.125|Kcnj12|220:224 (ssRNA)
# RNA: GGGAGUUCUACAGUCCGACGAUCGCUUCGAUAUCCGCAUGCUAGUGGGGCCCACUAGGGUGAAUCUGGCUUGCUCUUCUGUUUGAUGUUGUUGUACCUCAGCUGCCUCAGGGCUGGGUUUAGACACCCCUUCCCCCACCCCCACUCCGUACUCCCUGUUGUGCUUCCCUUCCUAUUUAGUCCCAGGUCUCCACCCCUUGCAGCGAGGGGGCAUAGGAAACACCAGAGUGGGUGCUUCUUAGAAAAGGACACUCAGGAAAUUACAUACGGGUCUGGGUCCCACAUCCCCAGGAAGUGGGUCAGCCUCUUGCGGUCGCACUAGUGUGGAAUUCUCGGGUGUCAAGG
# B4: ENSMUSG00000031028.204|Tub|197:201;203:208 (ssRNA)
# RNA: GGGAGUUCUACAGUCCGACGAUCGCUUCGAUAUCCGCAUGCUACUCUUCCCAGUUCCAGAGAUGAAACCCCUCCGAGUUAAUGUAUAAGGUUGGAAACCUUUCAGUAGGGAAUCAGGCAGUUCCCUGUUGAAAGUUGUCUGAGUUUUUGCACACCAUUCUGAUCUGAUGUGGCCUGUGCCUGGCUCCUCUAUGAGGACUUCGAGCUGUGCACAGACCUUAGCAGGACCACUGCACACUUACACACACACACACAGGCAGCCCAAGGGUUCUGGGGCUGGGCUUGGACACGCCCUCCAUUGGGACUCUUGCGGUCGCACUAGUGUGGAAUUCUCGGGUGUCAAGG
# B5: ENSMUSG00000032194.8|Kank2 (ssRNA)
# RNA: GGGAGUUCUACAGUCCGACGAUCGCUUCGAUAUCCGCAUGCUAGCCGAGGAGUGAAUACAGGGAGGAGCCAGUGAGUCCCCCAGGACCCACCAGCCACAAGCCACGCAUCAAACCGUCCCUCCUCCAUCCCUCUGUCCCAUUCUGCCUCGGCAUUCCUCAGCCCCUGAACUUCCCUGAGGGAGCCCUGACAUCUACCAGGCUCAAGCUCCUGGAAGCCUUUCCCAGCACCCUGGGUUCAAAGCCAGAAAGCCAAGCUACAUUCUCCUCCCAGUUGGCACCAGUUGACAACGCCUUGGGUGUGGCUCUUGCGGUCGCACUAGUGUGGAAUUCUCGGGUGUCAAGG
# B6: ENSMUSG00000031028.492|Tub|69:75;106:112 (ssRNA)
# RNA: GGGAGUUCUACAGUCCGACGAUCGCUUCGAUAUCCGCAUGCUAUUUAAAUGAACAUGGGGUGGUGAUGGUGCCUUAACAAUCUUGACACUAAGGUGAAGCAAGCAAGUAAGCACACACCCUCUGGGAAGACAGGAGUCGGAAGCCAAGCACACACGCAACAGUCUGGAAGAGAGCUUUUGGUAAUCAUACCGUCUUCAGUGACAAGGCAACAAUGCUGUAAAGUGGGUUUGUUUGGUUUUGUUUUUUCUUUCUCUUUUAUGGAAAUGGCAGGUCUAUUUGCCUCAAACGUUAUGUAGAAGUAGCUCUUGCGGUCGCACUAGUGUGGAAUUCUCGGGUGUCAAGG
# B7: ENSMUSG00000061578.750|Ksr2 (ssRNA)
# RNA: GGGAGUUCUACAGUCCGACGAUCGCUUCGAUAUCCGCAUGCUACAAGUUUGAGUCUCCAUAUGGGCCCUUCCUGUCCUCAUGCCCUGCCUGUCUUCAUUCCACCCAUCCACCCUCCUAAGGAUUGGUCUUGUUCCGAGAGUGAUCCUGGUAACGCCAAGCCUCCCUCUGCCCCUGUGUUGGCUUCUGUGACGGACUACCACACACCAAGAGGUUUUUCACAGUGAAGAUGUAUGCUCUCACCAUCCUACAGAUGCAAAGACCAAACACAAAGUGUCUGCAUGACCUUCCCCCUCUGGAAUUUGCUCUUGCGGUCGCACUAGUGUGGAAUUCUCGGGUGUCAAGG
# B8: ENSMUSG00000028439.176|Fam219a (ssRNA)
# RNA: GGGAGUUCUACAGUCCGACGAUCGCUUCGAUAUCCGCAUGCUAGUAUGGUAUGCACAUGUGUGUGCAUGUGUGUGUGCCUGUGUGUGUGCGUGUGCGUGUGUGUAUGUGUGUGCGUGUGUGUGUGUGUGUGUUGUACCCGAGUGUGUGUUGAGCCUAUCUGUCCAGGGAACCAGAUUGGUGUCCGAGAUGAGGAAAUGGCUGUGGCCUGGGAAAUCAGUGAGAGGCCGCUUGGGAAUGAGAAUGCAGUGGACUGAAAGCACAGCCUGGCCAUCUGGAACCUGGGUUCUGGUCCCAGCCUCGGCCUCUUGCGGUCGCACUAGUGUGGAAUUCUCGGGUGUCAAGG
# B9: ENSMUSG00000028439.174|Fam219a|3:22;27:34;37:46;49:58;60:64;66:82;84:101;111:118 (ssRNA)
# RNA: GGGAGUUCUACAGUCCGACGAUCGCUUCGAUAUCCGCAUGCUAUGCAUACCAUACCAUACCAUACCACAACACACACCAACACACACACCCACACACACACCCACACCCACACACAUACACACACCCACACACACACACACACAUGUACCCGACACACACAUGAGCCUAUCUGUCCAGGGAACCAGAUUGGUGUCCGAGAUGAGGAAAUGGCUGUGGCCUGGGAAAUCAGUGAGAGGCCGCUUGGGAAUGAGAAUGCAGUGGACUGAAAGCACAGCCUGGCCAUCUGGAACCUGGGUUCUGGUCUCUUGCGGUCGCACUAGUGUGGAAUUCUCGGGUGUCAAGG
# B10: ENSMUSG00000028439.174|Fam219a (ssRNA)
# RNA: GGGAGUUCUACAGUCCGACGAUCGCUUCGAUAUCCGCAUGCUAUGGUAUGGUAUGGUAUGGUAUGCACAUGUGUGUGCAUGUGUGUGUGCCUGUGUGUGUGCGUGUGCGUGUGUGUAUGUGUGUGCGUGUGUGUGUGUGUGUGUUGUACCCGAGUGUGUGUUGAGCCUAUCUGUCCAGGGAACCAGAUUGGUGUCCGAGAUGAGGAAAUGGCUGUGGCCUGGGAAAUCAGUGAGAGGCCGCUUGGGAAUGAGAAUGCAGUGGACUGAAAGCACAGCCUGGCCAUCUGGAACCUGGGUUCUGGUCUCUUGCGGUCGCACUAGUGUGGAAUUCUCGGGUGUCAAGG
# B11: ENSMUSG00000028439.171|Fam219a (ssRNA)
# RNA: GGGAGUUCUACAGUCCGACGAUCGCUUCGAUAUCCGCAUGCUAAUAUGGUAUGGUAUGGUAUGGUAUGGUAUGGUAUGGUAUGCACAUGUGUGUGCAUGUGUGUGUGCCUGUGUGUGUGCGUGUGCGUGUGUGUAUGUGUGUGCGUGUGUGUGUGUGUGUGUUGUACCCGAGUGUGUGUUGAGCCUAUCUGUCCAGGGAACCAGAUUGGUGUCCGAGAUGAGGAAAUGGCUGUGGCCUGGGAAAUCAGUGAGAGGCCGCUUGGGAAUGAGAAUGCAGUGGACUGAAAGCACAGCCUGGCCAUCCUCUUGCGGUCGCACUAGUGUGGAAUUCUCGGGUGUCAAGG
# B12: ENSMUSG00000028439.173|Fam219a (ssRNA)
# RNA: GGGAGUUCUACAGUCCGACGAUCGCUUCGAUAUCCGCAUGCUAAUGGUAUGGUAUGGUAUGGUAUGGUAUGCACAUGUGUGUGCAUGUGUGUGUGCCUGUGUGUGUGCGUGUGCGUGUGUGUAUGUGUGUGCGUGUGUGUGUGUGUGUGUUGUACCCGAGUGUGUGUUGAGCCUAUCUGUCCAGGGAACCAGAUUGGUGUCCGAGAUGAGGAAAUGGCUGUGGCCUGGGAAAUCAGUGAGAGGCCGCUUGGGAAUGAGAAUGCAGUGGACUGAAAGCACAGCCUGGCCAUCUGGAACCUGGGUCUCUUGCGGUCGCACUAGUGUGGAAUUCUCGGGUGUCAAGG
# B13: ENSMUSG00000028439.175|Fam219a (ssRNA)
# RNA: GGGAGUUCUACAGUCCGACGAUCGCUUCGAUAUCCGCAUGCUAGGUAUGGUAUGGUAUGCACAUGUGUGUGCAUGUGUGUGUGCCUGUGUGUGUGCGUGUGCGUGUGUGUAUGUGUGUGCGUGUGUGUGUGUGUGUGUUGUACCCGAGUGUGUGUUGAGCCUAUCUGUCCAGGGAACCAGAUUGGUGUCCGAGAUGAGGAAAUGGCUGUGGCCUGGGAAAUCAGUGAGAGGCCGCUUGGGAAUGAGAAUGCAGUGGACUGAAAGCACAGCCUGGCCAUCUGGAACCUGGGUUCUGGUCCCAGCCUCUUGCGGUCGCACUAGUGUGGAAUUCUCGGGUGUCAAGG
# B14: ENSMUSG00000028439.172|Fam219a (ssRNA)
# RNA: GGGAGUUCUACAGUCCGACGAUCGCUUCGAUAUCCGCAUGCUAUAUGGUAUGGUAUGGUAUGGUAUGGUAUGGUAUGCACAUGUGUGUGCAUGUGUGUGUGCCUGUGUGUGUGCGUGUGCGUGUGUGUAUGUGUGUGCGUGUGUGUGUGUGUGUGUUGUACCCGAGUGUGUGUUGAGCCUAUCUGUCCAGGGAACCAGAUUGGUGUCCGAGAUGAGGAAAUGGCUGUGGCCUGGGAAAUCAGUGAGAGGCCGCUUGGGAAUGAGAAUGCAGUGGACUGAAAGCACAGCCUGGCCAUCUGGAACCUCUUGCGGUCGCACUAGUGUGGAAUUCUCGGGUGUCAAGG
# B15: ENSMUSG00000028439.170|Fam219a (ssRNA)
# RNA: GGGAGUUCUACAGUCCGACGAUCGCUUCGAUAUCCGCAUGCUAUGUAUGAUAUGGUAUGGUAUGGUAUGGUAUGGUAUGGUAUGGUAUGCACAUGUGUGUGCAUGUGUGUGUGCCUGUGUGUGUGCGUGUGCGUGUGUGUAUGUGUGUGCGUGUGUGUGUGUGUGUGUUGUACCCGAGUGUGUGUUGAGCCUAUCUGUCCAGGGAACCAGAUUGGUGUCCGAGAUGAGGAAAUGGCUGUGGCCUGGGAAAUCAGUGAGAGGCCGCUUGGGAAUGAGAAUGCAGUGGACUGAAAGCACAGCCUGCUCUUGCGGUCGCACUAGUGUGGAAUUCUCGGGUGUCAAGG
# Molecular target: TDP-43 (Homo sapiens, UniProt Q13148 1-414)
# Sequence (Q13148 whole entry): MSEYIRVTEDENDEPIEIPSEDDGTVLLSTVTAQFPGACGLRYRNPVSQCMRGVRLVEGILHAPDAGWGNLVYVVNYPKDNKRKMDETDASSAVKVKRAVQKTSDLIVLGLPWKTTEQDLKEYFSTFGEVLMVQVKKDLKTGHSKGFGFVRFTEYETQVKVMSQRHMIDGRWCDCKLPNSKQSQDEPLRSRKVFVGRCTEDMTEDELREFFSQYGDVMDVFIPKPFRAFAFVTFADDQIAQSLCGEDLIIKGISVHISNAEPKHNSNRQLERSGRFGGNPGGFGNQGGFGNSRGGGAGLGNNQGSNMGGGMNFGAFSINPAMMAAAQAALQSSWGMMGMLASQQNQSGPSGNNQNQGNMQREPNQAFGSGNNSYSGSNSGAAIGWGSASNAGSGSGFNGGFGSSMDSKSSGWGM
# Experiment: RNA Bind-n-Seq with designed 260-mer pool; 25 mM Tris-HCl, 150 mM KCl, 3 mM MgCl2, BSA (printed 500 mg/mL), 20 units/mL SUPERase IN; pH not stated; 500 nM RNA pool, 1 h, 4 C; TDP-43 5, 50, 500 nM; high values mean tight binding
# Settings: protein: recombinant; tags: SBP (GST cleaved off with PreScission; pGEX-GST-SBP)
# In short: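 The incubation lasted 1 h at 4 °C and used 500 nM of an in vitro-transcribed 260-nt 3′ UTR oligo pool with recombinant SBP-tagged TDP-43 at 5, 50 or 500 nM immobilized on streptavidin beads. It took place in 25 mM Tris-HCl, 150 mM KCl, 3 mM MgCl2, BSA and SUPERase IN. Bound RNA was washed, eluted with biotin, converted to cDNA, PCR-amplified and sequenced to give R, each oligo's normalized abundance in the bound sample divided by that in input. Two independent protein batches provided the duplicates.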
row,Binder,binding signal
1,B1,0.524 R (bound/input frequency ratio)
2,B2,0.806 R (bound/input frequency ratio)
3,B3,0.802 R (bound/input frequency ratio)
4,B4,1.16 R (bound/input frequency ratio)
5,B5,1.4 R (bound/input frequency ratio)
6,B6,0.828 R (bound/input frequency ratio)
7,B7,0.725 R (bound/input frequency ratio)
8,B8,5.69 R (bound/input frequency ratio)
9,B9,1.59 R (bound/input frequency ratio)
10,B10,7.57 R (bound/input frequency ratio)
11,B11,8.2 R (bound/input frequency ratio)
12,B12,6.03 R (bound/input frequency ratio)
13,B13,7.42 R (bound/input frequency ratio)
14,B14,6.41 R (bound/input frequency ratio)
15,B15,6.06 R (bound/input frequency ratio)

# Reference: PMC12864922, “TDP-43 directly inhibits mRNA accumulation in neurites through modulation of mRNA stability”
